Compounds with a hit are over-represented: about 19% of the library has one in this group of screens.
DT40 TDP1 no CPT: qHTS for Inhibitors of human tyrosyl-DNA phosphodiesterase 1 (TDP1): qHTS in cells in absence of CPT; DT40 Tdp1-/- hTDP1 cells, no CPT, ATP luminescence, 48 h; 420,000 tested, 15% active; Potency, µM (highest dose often 46.2 µM), inactives show top-dose activity change, negative = growth inhibition, actives largely listed as inhibitors; AID 686978, 2013; also: potency is read from the fitted curve at half-maximal effect; nearly all actives have a fitted effect of over 55% in size
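Growth kinetics read by CellTiter-Glo luminescence after ≥48 hr at 37 °C. Cells: DT40 Tdp1-/- stably carrying human TDP1, 400 per well, compound exposure in the absence of CPT (DMSO vehicle).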
DT40 TDP1 CPT: qHTS for Inhibitors of human tyrosyl-DNA phosphodiesterase 1 (TDP1): qHTS in cells in presence of CPT; 420,000 tested, 12% active; Potency, µM (titrated, usually from 46.2 µM), without a hit: top-dose activity change, negative = growth inhibition, usual class: inhibitors; chicken DT40 Tdp1-/-;hTDP1 cells + 20 nM CPT, ATP luminescence, 48 h; also: potency is read from the fitted curve at half-maximal effect; nearly all actives have a fitted effect of over 55% in size
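Chicken DT40 Tdp1-/- cells stably complemented with human TDP1 were seeded at 400 cells/well in medium containing 20 nM camptothecin, exposed to pin-transferred compounds, and grown at 37 °C for at least 48 hr. Viability was read as ATP luminescence.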
HT1080NT lethal: qHTS for induction of synthetic lethality in tumor cells producing 2HG: qHTS for the HT-1080-NT fibrosarcoma cell line; HT-1080-NT fibrosarcoma viability, CellTiter-Glo ATP luminescence, 48 h; Potency, µM (highest dose often 46.1 µM), inactives show at the top dose activity, negative = less viability, usual class: cytotoxic; 360,000 tested, 1.6% active; AID 686970, 2013;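 also: NT is the 2HG producing partner of a matched IDH1 knockdown line; potency is read from the fitted curve at half-maximal effect; 0% = DMSO-treated cells and -100% = media-only wells without cells; nearly all actives have a fitted effect of over 55% in size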
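Viability by CellTiter-Glo luminescence after 48 h compound exposure at 37C of HT-1080-NT cells (750/well, RPMI, 5% FBS). % activity scaled between DMSO wells and medium-only wells, then curve-fitted and categorized by curve class.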
HT1080 IDH1KD tx: qHTS for induction of synthetic lethality in tumor cells producing 2HG: qHTS for the HT-1080-IDH1KD cell line; Potency, µM (top dose mostly 46.1 µM), for the others: at the top dose activity, negative = toxicity, actives largely listed as cytotoxic; 360,000 tested, 2% active; HT-1080 IDH1 knockdown viability, ATP luminescence, 48 h; AID 686971, 2013;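 also: potency is read from the fitted curve at half-maximal effect; 0% = DMSO wells and -100% = cell-free medium wells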
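Assay cells: HT-1080 with IDH1 knockdown, 750 per well, RPMI/5% FBS. Exposure: 48 h at 37 °C following 2 h pre-incubation. Read: CellTiter-Glo luminescence; fitted concentration-response, curve class assigned.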
IL-1B inflam inh: qHTS for Inhibitors of Inflammasome Signaling: IL-1-beta AlphaLISA Primary Screen | activity change, % at 57.5 µM | THP-1 LPS/ATP IL-1B secretion, AlphaLISA, 16 h; hits give low values | AID 743279, 2014 | 360,000 tested, 4.7% active; in the data active = activity change below about -50%; inconclusive = mostly about -30% to -49%
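THP-1 cells pretreated 1 hr with compounds (up to 57.5 uM final), then stimulated with LPS (250 ng/mL final) plus ATP (1.25 mM final); secreted IL-1B measured by AlphaLISA after 16 hr, decreased signal indicating inhibition.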
* = called active by the depositor; ? = inconclusive; / = no result given; [ ] = dose if it differs, or a comment. Unless noted, calls follow the shape of the dose curve; as a rule, active = well fitted curve in the direction sought with a large enough effect; inconclusive = small, poorly fitted or top-dose-only effect, or another doubt; inactive = no such curve, though single readings can be large; an effect the other way counts as inactive or inconclusive. Unless noted, % is scaled to controls: 0 for no effect and ±100 for the full control effect.

SMILES	DT40 TDP1 no CPT	DT40 TDP1 CPT	HT1080NT lethal	HT1080 IDH1KD tx	IL-1B inflam inh
COc1ccc(NC(=O)N2CCc3c(sc4c3CCCC4)C2c2ccc(F)cc2)cc1 (configuration not stated)	21µM*	?	/	/	/
CCOC(=O)N(C)c1c(CC)nc2c(OCc3ccccc3OC)cccn12	16µM*	21µM*	-19%	0%	21
N#CC(=Cc1ccncc1)c1ccccc1	-28%	2%	11%	11%	-74*
COc1ccc(C(=O)Nc2nc3ccccc3s2)cc1OC	-10%	2%	10%	3%	-88*
CC(=O)c1ccc(OCCNS(=O)(=O)c2ccc(-n3cnnn3)cc2)cc1	-20%	?	2%	7%	12
CC1CCc2c(sc3nc(CN4CCOCC4)nc(Sc4ccccc4)c23)C1 (configuration not stated)	21µM*	?	15%	-2%	-20
CCOc1ccc(OCc2ccc(C(=O)N3N=C(C(F)F)CC3(O)C(F)F)o2)cc1 (configuration not stated)	?	?	?	?	4
Cc1ccc(/C=N\NC(=O)Cc2noc3ccccc23)cc1	-13%	-6%	?	-1%	10
N#CCCn1c(=O)cnc2cnc(Oc3ccccc3)nc21	-1%	-6%	/	/	/
CCCNC(=O)OC1CC2CC1[C@H]1CCCCN1C2=O (some centres not stated)	-19%	-7%	-2%	5%	-1
O=C1c2oc3ccccc3c(=O)c2C(c2cccc(O)c2)N1c1nncs1 (configuration not stated)	-4%	-12%	/	/	/
COc1ccc(CC(=O)NCCN2CCCC2)cc1	1%	11%	10%	4%	23
Cc1nc(N2CCN(C)CC2)c2c(C)c(C(=O)Nc3ccc(F)cc3)sc2n1	?	?	-2%	0%	-78*
O=C1NC[C@H](CCCCN2C[C@H](Cc3ccccc3)N(Cc3ccccc3)C(=O)C2=O)N(CCc2ccccc2)C1=O	?	?	15%	21%	-8
O=C1c2cccc3cccc(c23)C(=O)N1CCCN(C(=O)c1cccs1)c1cccc(F)c1	16µM*	?	-1%	-13%	30
CC(=O)N1CCCc2cc(S(=O)(=O)N(C)CC(=O)Nc3ccccc3)ccc21	?	?	7%	9%	30
C/C(=N/NC(=O)CN1CCN(Cc2ccccc2Cl)CC1)c1cccnc1	-14%	3%	-3%	2%	12
CN(C)C(=O)c1cccc(-c2cnc3c(NC=O)cc(-c4cccc(F)c4)cn23)c1	15µM*	21µM*	29%	18%	2
Cc1cc(Cl)ccc1OCC(=O)N(Cc1ccco1)Cc1ccco1	23µM*	?	/	/	/
Cc1cc2[nH]c(=O)c(=O)[nH]c2cc1S(=O)(=O)N(C)C1CCCCC1	21µM*	21µM*	-3%	-8%	36
COc1ccc(CNc2cc(NCCCO)c([N+](=O)[O-])c3nonc23)cc1	6.5µM*	21µM*	-28%	-8%	35
Cc1cc2nc(C3CCCCC3)c(Cc3ccccc3)n2c(C)c1Br	23µM*	?	-15%	-24%	41
COc1ccc(SC[C@H](C)CN2CC[C@H](NC(=O)OCc3ccccc3)CCC2=O)cc1	23µM*	?	-1%	-15%	28
CN(Cc1ccccc1)CC(O)COc1ccc(CNCCOc2cccnc2)cc1 (configuration not stated)	-12%	-11%	?	-18%	12
O=C1C(=Cc2cccc(O)c2O)SC(=S)N1CCCN1CCOCC1	15µM*	13µM*	-3%	-5%	-2
SMILES	DT40 TDP1 no CPT	DT40 TDP1 CPT	HT1080NT lethal	HT1080 IDH1KD tx	IL-1B inflam inh
CC(Sc1nnc(-c2ccccc2)c(-c2ccccc2)n1)C(=O)NCC1CCCO1 (configuration not stated)	23µM*	?	-15%	1%	-13
Cc1cccc(/C=N/NC(=O)c2cccc([N+](=O)[O-])c2)n1	21µM*	18µM*	1%	-2%	-10
Clc1cccc(C2Nc3cccc4cccc(c34)N2)c1	10µM*	5.2µM*	0%	3%	-23
Cc1cc(C)n(-c2nc3sc4c(c3c3nnc(SCC(N)=O)n23)CC(C)(C)OC4)n1	-24%	5%	-3%	-1%	-21
CCOc1cc(CNc2ccc(O)cc2)ccc1OCc1ccc(Cl)cc1Cl	15µM*	15µM*	-7%	-22%	-106*
COc1ccc(NC(=O)CNC(=O)c2nn(-c3ccc(OC)c(Cl)c3)c(=O)c3ccccc23)c(OC)c1	16µM*	?	-21%	-14%	-4
Cc1cccc(Cc2c(C)nc3nc(SCc4ccccc4F)nn3c2C)c1	9.2µM*	13µM*	/	/	/
CN1OC[C@@H]2CN[C@H](c3cccc(-c4cc(Cl)cc(Cl)c4)c3)C[C@@H]21	?	?	-1%	-9%	?
Fc1ccc(-c2noc3ncnc(N4CCCCC4)c23)cc1	23µM*	18µM*	/	/	/
C=C1CCN([C@H](C(=O)O)C(C)C)S(=O)(=O)c2ccccc21	8%	3%	0%	-6%	16
Cc1ccccc1-n1ncc2c(SCC(=O)NC3CCCC3)ncnc21	7.3µM*	21µM*	-4%	-9%	-71*
COc1ccc(N2CCN(c3ccc(S(=O)(=O)N(C(C)C)C(C)C)cn3)CC2)cc1	7.3µM*	4.6µM*	13%	9%	6
COC(=O)C[C@H]1CC[C@@H]2[C@H](COC[C@H](O)CN2S(=O)(=O)c2ccccc2OC)O1	6%	2%	21%	-1%	7
CSc1ccccc1C(=O)NCC1Cc2cc(F)cc(-c3cnccn3)c2O1 (configuration not stated)	?	21µM*	/	/	/

Source: PubChem (National Center for Advancing Translational Sciences (NCATS))
